molecular target: CDC42BPB; assay: pooled miR-30 sensor sort-seq; sequence = guide strand; conditions: shRNA
Further: reference of the scale not given here.

Row | Sequence | sensor-assay potency score (higher = more potent)
1 | TTTAATGTCTCTGTGCACGTAA | 0.422
2 | TTCTGAATCATGCACCTCCTTC | -0.418
3 | TTGAAGTAGATCAAGCGTGGAG | 0.0489
4 | TCATCTTCAAACATGATCCAAA | -0.68
5 | TTCGATTTCTTCATTTAGCTTT | 0.598
6 | TAGAGCATCTCATACATGCAGA | -0.774
7 | TACTATTCTCTTAAGGTCCTAG | -0.0384
8 | TTATTTCAAAGTCTTCTCGATG | -1.07
9 | TTTCACTTCTAGCACATGGGAG | -0.202
10 | TTTGATTTCTTTATCTCGGTTT | 0.716
11 | TTTGATTTTGGAAATCTCTTGC | 0.44
12 | TTTCCTTGGACAACACTGGAGG | -0.765

molecular target: CDC42SE1; assay: as above; conditions: shRNA

Row | Sequence | sensor-assay potency score (higher = more potent)
13 | TGGGGTTTCTCTACCACACAGC | -1.01
14 | TTGCTCCATGGCCTATCTCGGT | -1.82
15 | TCATCTGCTCCTGAACTGCACC | -1.23
